Assay results: PubChem BioAssay AID894 (National Center for Advancing Translational Sciences (NCATS), 2007)
Several values for one entry are separate records, joined by “and”; a condition that tells them apart may be missing. Equal entries are not always repeated. The whole screen tested about 150,000 compounds, of which about 6,500 (4.3%) were called active. Roughly 12% stayed inconclusive and do not appear here. The call rests on the fitted dose curve; in most records, active means well fitted inhibition curve with a large enough effect (not every such curve was filed as active); inconclusive means small, poorly fitted or top-dose-only effect, or another doubt; inactive means no such curve, though single readings can be large or run the other way. Shown is part of a subset that was picked to be rich in actives.

The compounds below were run against 15-hydroxyprostaglandin dehydrogenase [NAD(+)] (Homo sapiens) (UniProt P15428) (assay: qHTS Assay for Inhibitors of HPGD (15-Hydroxyprostaglandin Dehydrogenase)). Details: purified HPGD, NADH fluorescence kinetic, PGE2 substrate; activity change, negative = inhibition: hits give low values.
15-hydroxyprostaglandin dehydrogenase [NAD(+)] (Homo sapiens), sequence (P15428 whole entry, looked up): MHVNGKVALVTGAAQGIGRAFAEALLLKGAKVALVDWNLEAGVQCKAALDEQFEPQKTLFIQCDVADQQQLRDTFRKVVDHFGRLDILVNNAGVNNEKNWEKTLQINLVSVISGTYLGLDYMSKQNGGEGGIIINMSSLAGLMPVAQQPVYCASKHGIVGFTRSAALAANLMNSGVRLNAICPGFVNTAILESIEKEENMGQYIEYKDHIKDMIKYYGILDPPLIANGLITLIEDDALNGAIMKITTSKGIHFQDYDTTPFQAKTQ
In short: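 20 nM HPGD preincubated 15 min at room temperature with compound in 50 mM Tris-HCl pH 8, 0.01% Tween 20. Started with 1 mM NAD+ and 30 uM prostaglandin E2; NADH fluorescence (360/450 nm) read 5 times over 30-s intervals, last minus first.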
On the % scale 0 is the no-effect control and ±100 the full control effect; potency means the concentration at half of the fitted maximal effect.

| SMILES | activity change, negative = inhibition | Potency |
| --- | --- | --- |
| CCCC/C(C)=N/NC(=O)NC1CCCCC1 | -6.12% (inactive) | – |
| CC1CCCCN1S(=O)(=O)c1ccc(S(=O)(=O)N(CC(=O)Nc2ccccc2)Cc2cccs2)cc1 (stereo not given) | -10.3% (inactive) | – |
| O=C(NCc1ccco1)c1cc(-c2cccnc2)nc2ccc(Cl)cc12 | -28% (inactive) | – |
| C/C(=N\NC(=O)c1ccccc1C)c1ccc(N2CCOCC2)cc1 | -15.3% (inactive) | – |
| Cc1ccc(C(C)NC(=O)Cn2nc(C)c([N+](=O)[O-])c2C)cc1 (stereo not given) | -5.59% (inactive) | – |
| C=CCNC(=O)/C(=C\c1cccc([N+](=O)[O-])c1)NC(=O)c1ccccc1 | -14.6% (inactive) | – |
| COc1cccc([C@@H]2Oc3ccc(Br)cc3C(=O)[C@H]2OC(=O)NCc2ccc3c(c2)OCO3)c1 | -12.1% (inactive) | – |
| CC(C)(C)CC(C)(C)NCC(O)COCCOc1ccc(Br)cc1 (stereo not given) | -5.61% (inactive) | – |
| COc1cc(SC)ccc1C(=O)NCCOc1ccccc1Cl | -18.8% (inactive) | – |
| CC1(C)CCCC2=C1CC1C(=O)N(c3ccccc3)C(=O)C1C2 (stereo not given) | 0.735% (inactive) | – |
| O=C(NCCN1CCOCC1)c1ccc2c(c1)ncn2C1CCCC1 | -2.32% (inactive) | – |
| COC(=O)c1cc(C(=O)OC)cc(N2C(=O)CC(N3CCN(c4ccccc4)CC3)C2=O)c1 (stereo not given) | -19.8% (inactive) | – |
| COc1ccc(COC(=O)N/N=C(\C)CC(=O)Nc2ccc(Cl)cc2)cc1 | -4.69% (inactive) | – |
| Cc1[nH]n(-c2cccc(Cl)c2)c(=O)c1/C=N/n1c(C)nc2ccccc2c1=O | -20.7% (inactive) | – |
| COc1ccc2nc(Nc3nc(-c4cc5ccccc5oc4=O)cs3)sc2c1 | -10.8% (inactive) | – |
| Cc1cc(C)n(CC(O)CN(c2ccccc2)S(=O)(=O)c2ccc3ccccc3c2)n1 (stereo not given) | -6.52% (inactive) | – |
| CCOc1ccccc1N1CCN(C(=S)Nc2ccc(S(N)(=O)=O)cc2)CC1 | -4.15% (inactive) | – |
| COc1cc(OC)nc(NC(=O)CCl)n1 | -16.6% (inactive) | – |
| CCCC(NC(=O)c1ccco1)c1nc2ccccc2[nH]1 (stereo not given) | -3.61% (inactive) | – |
| CC1(C)CC(=O)C(N=Nc2ccc(S(=O)(=O)N3CCCCCC3)cc2)=C(O)C1 | – | 25.1 µM (active) |

| SMILES | activity change, negative = inhibition | Potency |
| --- | --- | --- |
| Cc1c(C(=O)NCc2ccccc2)cnn1-c1ccccc1 | – | 17.8 µM (active) |
| COc1ccc(N2CCN(c3ccc([N+](=O)[O-])cc3Cl)CC2)cc1 | -1.48% (inactive) | – |
| C/C(=N\NC(=O)c1ccc(NS(=O)(=O)c2cccs2)cc1)c1ccc2ccccc2c1 | -21.6% (inactive) | – |
| Cc1nc([N+](=O)[O-])nn1C12CC3CC(CC(Br)(C3)C1)C2 | – | 14.1 µM (active) |
| O=C(CCc1nc2ccccc2c(=O)[nH]1)OCC(=O)c1cccc(Cl)c1 | -9.26% (inactive) | – |
| Cc1cc(SCC(=O)NCCN2C(=O)CSC2=O)nc2ccccc12 | -24.5% (inactive) | – |
| N#Cc1ccccc1NC(=O)COc1c(Br)cc(Br)c2cccnc12 | -10% (inactive) | – |
| Cc1onc(-c2c(Cl)cccc2Cl)c1C(=O)c1c[nH]c(C(=O)NC2CC2)c1 | -1.05% (inactive) | – |
| O=C(Nc1cccc([N+](=O)[O-])c1)c1ccc2c(c1)OCO2 | -1.46% (inactive) | – |
| O=C(Cc1ccc(-c2ccccc2)cc1)NC(c1ccccc1)c1ccccc1 | – | 12.6 µM (active) |
| COCCn1c(=O)[nH]c(=O)c2cc(C(=O)c3cc(OC)ccc3O)cnc21 | – | 25.1 µM (active) |
| COc1ccccc1C1SCCN1C(=O)c1ccc([N+](=O)[O-])cc1 (stereo not given) | -2.04% (inactive) | – |
| COc1cc2c(cc1OC)C(Nc1ccc(S(N)(=O)=O)cc1)=NC(C)(C)C2 | -7.98% (inactive) | – |
| COC(=O)Cc1ccc(OCC(=O)Nc2ccc(OC(F)(F)F)cc2)cc1 | -9.9% (inactive) | – |
| CCCCCCCC[C@@H](O)/C=C/C=C/C=C\[C@@H](O)CCCC(=O)O | -0.184% (inactive) | – |
| COCCNC(=O)COc1ccc(C)c(C)c1 | – | 20 µM (active) |
| Cc1ccc(S(=O)(=O)N2CCC(C(=O)N[C@@H](C)C(=O)NCc3ccco3)CC2)cc1 | -1.88% (inactive) | – |
| COc1cc(CC(=O)NCc2cccs2)cc(OC)c1OC | -17% (inactive) | – |
| O=C(NCc1ccccc1Cl)C1CCC(CNc2c(N3CCCCC3)c(=O)c2=O)CC1 (stereo not given) | – | 12.6 µM (active) |
| Cc1ccc2nc(SCc3nnc(-c4ccccc4[N+](=O)[O-])o3)c(C#N)cc2c1 | – | 1 µM (active) |

| SMILES | activity change, negative = inhibition | Potency |
| --- | --- | --- |
| C=C(C(C)=O)C(O)c1cccs1 (stereo not given) | -6.13% (inactive) | – |
| CCCCC(=O)Nc1ccc(C(=O)Nc2cc(C(F)(F)F)ccc2Cl)cc1 | -6.97% (inactive) | – |
| NS(=O)(=O)c1ccc(CNC(=O)c2ccc(Cl)cc2[N+](=O)[O-])cc1 | -16.4% (inactive) | – |
| CCN(C(=O)COC(=O)c1c(NC(C)=O)sc(C)c1C)C1CCS(=O)(=O)C1 (stereo not given) | -23.1% (inactive) | – |
| CN(Cc1ccccc1)C(=O)COc1ccccc1 | -21.3% (inactive) | – |
| O=C(O)Cc1ccc(-c2ccccc2)cc1 | -9.59% (inactive) and -19% (inactive) | – |
| O=C(CSc1n[nH]c(-c2cccnc2)n1)Nc1ccnc2ccccc12 | – | 15.8 µM (active) |
| COc1ccc(O[C@H]2C=C[C@@H](c3ccccc3)O[C@@H]2CO/N=C/C[C@@H]2C=C[C@H](OC(C)=O)[C@@H](COC(C)=O)O2)cc1 | -8.59% (inactive) | – |
| Cc1nnc(SCC(=O)NC2CCCC2)s1 | – | 28.2 µM (active) |
| CN(C)S(=O)(=O)c1cccc(NC(=S)N/N=C/C(=O)c2ccccc2)c1 | -16% (inactive) | – |
| Cc1ccc(S(=O)(=O)N(CC(=O)N2CCc3ccccc3C2)c2cccc(Cl)c2)cc1 | -8.94% (inactive) | – |
| CSc1nc(-c2ccco2)nn1C(=O)CCc1ccccc1 | -14% (inactive) | – |
| CCc1ccccc1NC(=O)CN(C)C(=O)COc1ccc(C)nc1[N+](=O)[O-] | -2.83% (inactive) | – |
| O=C(Oc1ccc([N+](=O)[O-])cc1)c1ccc(Cl)c(S(=O)(=O)N2CCCCC2)c1 | -21.8% (inactive) | – |
| Cc1ccc(C(=O)N2CCCCCC2)cc1Br | – | 5.01 µM (active) |
| O=C(COC(=O)c1cc2c(s1)CCCC2)NCc1ccccc1Cl | -9.08% (inactive) | – |
| CC(CCO)Nc1nc2c([nH]1)c(=O)n(C)c(=O)n2C (stereo not given) | -11.6% (inactive) | – |
| Cc1scc(C(=O)NNC(=S)NCC(C)C)c1C | -5.27% (inactive) | – |
| N#Cc1ccccc1-n1c(N)c(C(=O)N2CCCC2)sc1=S | – | 25.1 µM (active) |
| CC1=C[C@H]2Cc3cc(C)cc(C)c3S(=O)(=O)[C@@H]2C=C1 | -8.5% (inactive) | – |
